The supplement of paper PMC6555819

These sequences were tested on VDR:RXRa (NR concentration 270 nM, RXRa partner concentration 90 nM) (assay: PBM binding z-score (relative to random genomic background probes); higher = stronger binding; sequences stand for … in GC…GCGATTGACAGCGTAGAATGAAGG).
Protocol: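 Protein-binding microarray (Agilent 4x180K custom design, double-stranded 60-nt probes: 5' GC cap, 34-nt variable region, 24-nt constant primer region; full probe sequence given). Purified or IVT nuclear receptor:RXRα heterodimers (3:1 NR:RXRα, mostly 270:90 nM) or homodimers were incubated for 1 h in PBS with 2% milk and no ligand, then detected with Alexa488 antibodies. Fluorescence from o1-orientation probes (~5 replicates averaged) was converted to z-scores against 500 random hg19 background probes. Variable regions are seed direct-repeat (DR0–DR5) sites, all their single-nucleotide variants and half-site ablations.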

Sequence	PBM binding z-score
GATACAGGGTCCGCTAGAGGCCAGAGTATGGAAA	-0.544
TCATATAAGTAAAAGGTGAAAGTCGGTGTGGTAA	1.24
AATACAGGGTCACTAGGCCAGAGAAGGTACGAAT	4.08
GCAGACAGGTGAAACGCAGGTGACTCAGGGTGGC	-0.335
CAAACTAGGTCAAAGGTCGAAGTCGAGCCAACCA	5.03
AGAATGAGGTTATAAGTAGATCAGGGAAGAAAGT	1.26
GCTTGTTGGTCAGTAAAAGGTCACACACCGGTCG	3.86
ACTCGGAGGCCAAAGGTCAGAGCTACGCCAGTGA	3.11
ACTAGCAGGCCAAGGGTCACTAAAGATTAGTCCG	2.62
GCTATTAGTTGGAAGGGCAACCGAATGATTCTCG	-0.223
ACTATTAGTTGATACGAGGGCAACCGATAGGTTG	0.867
TCATATAGGTAAAAGGTGAAAATCGGTGTGGTAA	1.65
CCGACTGGGGCATAAGTTTACCATAAGCCAGCCC	-0.462
CGAACTAGGTCAGAACAGGACAGTGGAGGATGAT	0.581
TCATATATGTAAATGCTAGGTGAAAGTCCGATCT	0.934
CGAACGAGGACATGAGTTGATAGCAAATGCCGAT	0.112
AGTCAAAGTTCCCTAGGTAACGTAAGATTCAGCT	-0.251
CGAACTAGGTCATTGACAGGACGGTGAATAGTAA	1.62
TCTTGTGGATCAAGCAGGTTAAGAAAGCCTGAGT	0.403
ACTATTAGTTGTGACGAGGGCAACCGATAGGTTG	0.506

Sequence	PBM binding z-score
TCGAGTAGATTAGTCGGGGCATTCAGCCAACATA	-0.0689
TCTGCTAGGTCAACGGTGGTCAGCTAATCTGCTA	1.95
GCTGCTAGGTCAACTGATGGTCAGTTAAAGCTCG	1.85
CGTCCAAGGTCAAGGTCAGTTAAAGAGACTCGAA	4.83
ATACCAAGGTGAACGTGAGGTCGTTGATACTAAC	4.41
CAAACTACGTCACAGAGGTCAAAGTCCGTGCGTA	5.85
CGAACTAGGTCAGTGACAGGACAGTGAATAGTAA	0.664
AGAACGAGGGCGATGAGTTGATAGCACGGGTGGC	3.12
ATCGAAAGGTCGTGGGGTGAGTATACAGAAAGGC	4.83
CGAACGAGGGCATGCGTTGATAGCAAATGCCGAT	0.672
ATCGAAAGGTCGAGGCGAGTATAGAGAAAGGGAA	2.33
GCTTATGGGTCAAAGGTTATAGCATGAATAGAAT	4.82
TGTCAAAGTTCAAAGGTATCGTAAGTATCCACAC	4.75
GCGACTGGGGCAAAGCAGGTAACCATAAGGTTGG	-0.313
ATCGAAAGGTCGACGAGGTGAGTATTCACCGTTT	5.38
ACTAGCAGGCCAAGTTTGGGCCACTCAAACAAAG	-0.648
CGTCCAAGGGCAAAGGTCAGTGAAGAGATGACGG	3.89
GCTCGGAGGACAAGGACAGAGCTTTGTCCGTAGA	-0.798
ATCTCTATGTAACCAAGTTCAGTGAATGCCGAAC	2.22
TAGCCTAGGTCATGGGCCGGTATACCACGCGAAC	2.18
